PubChem BioAssay AID778 (Sanford-Burnham Center for Chemical Genomics, 2007)
Out of some 96,000 compounds screened, about 20,000 (21%) were called active. These entries were drawn from the full list. A number with no mark means an inactive call.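 How the source made its calls: active means CYP2C19 inhibition above a set limit at 5 µM in the primary screen (cut at about 50% in these data); inactive means the rest.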

What follows are compounds tested against Cytochrome P450 2C19 (Homo sapiens) (UniProt P33261) (assay: blockers of cytochrome P450 2C19 activity – biochemical, luminescence, ADME assay, primary screen (AID 778;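 further: plate controls were negative control wells for no effect and 2.5 mM tranylcypromine positive control for full effect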)). Conditions: CYP2C19 Supersomes, luciferin-H EGE luminescence, 30 min; at 5 µM; hits give high values.
Sequence of Cytochrome P450 2C19 (Homo sapiens) (P33261 whole entry, looked up): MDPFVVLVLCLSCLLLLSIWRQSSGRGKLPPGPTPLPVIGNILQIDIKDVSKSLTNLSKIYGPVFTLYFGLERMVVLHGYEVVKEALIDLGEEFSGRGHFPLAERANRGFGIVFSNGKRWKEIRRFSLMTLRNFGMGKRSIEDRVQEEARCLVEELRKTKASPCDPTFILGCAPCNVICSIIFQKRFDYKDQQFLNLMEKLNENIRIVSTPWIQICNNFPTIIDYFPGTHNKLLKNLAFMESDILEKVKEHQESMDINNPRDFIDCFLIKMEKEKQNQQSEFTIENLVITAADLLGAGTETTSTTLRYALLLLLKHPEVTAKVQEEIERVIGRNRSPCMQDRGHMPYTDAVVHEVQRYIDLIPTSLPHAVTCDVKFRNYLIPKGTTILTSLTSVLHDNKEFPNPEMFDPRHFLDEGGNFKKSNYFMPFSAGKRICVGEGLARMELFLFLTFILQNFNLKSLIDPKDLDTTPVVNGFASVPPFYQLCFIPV
Compound `CC(C)=C(NC(=O)c1ccco1)C(=O)NCCc1nc2ccccc2[nH]1` has an inhibition of -12.2%.
`COC(=O)C1CCN(CC(N)=O)CC1` was tested, and the inhibition was -8.8%.
For `O=C(Cc1nn[nH]n1)NCCC1=CCCCC1`, the inhibition was -1.9%.
For `C=CCSc1nc2c(c(=O)[nH]1)C(C(C)C)C(C#N)=C(N)O2` (configuration not stated), the inhibition was -15.8%.
`COc1ccc(O)c(C=Nc2cc(C)on2)c1` showed an inhibition of 1.5%.
In the case of `Cn1c2ccccc2c2c(C(=O)N3CCN(c4ccc(F)cc4)CC3)cn(C3CCCC3)c(=O)c21`, the inhibition is reported as 85.8% (active).
`Cc1cc2c(cc1C)N(C(=O)CN1C(=O)c3ccccc3C1=O)C(C)(C)c1ssc(=S)c1-2` showed an inhibition of 3.4%.
In the case of `O=C(Nc1cccn(Cc2c(Cl)cccc2Cl)c1=O)c1ccc(Cl)cc1`, the inhibition is reported as 79.9% (active).
`Cc1noc(/C=C/N(C)C)c1S(=O)(=O)N1CCCC(C(=O)NCc2ccco2)C1` (configuration not stated) gave an inhibition of 39.6%.
With `O=C(CSc1nc2ccccc2o1)N1CCN(c2ccc(Cl)cc2)CC1` the inhibition was 4.3%.
In the case of `O=C(c1ccco1)N1CCN(C(=O)C2c3ccccc3Oc3ccccc32)CC1`, the inhibition is reported as 88.7% (active).
For `COc1ccccc1NC(=O)COc1ccc(C(=O)OCC(=O)N(C(C)C)C(C)C)cc1OC`, the inhibition was 56.4% (active).
In the case of `Cc1ccc(S(=O)(=O)Nc2ccc3ncccc3c2)cc1`, the inhibition is reported as 89.8% (active).
In the case of `COC(=O)C1C(=O)NCC1c1ccc(OC)cc1` (configuration not stated), the inhibition is reported as 13.7%.
In the case of `O=C(NCc1cccnc1)c1cn(-c2ccccc2)nc1-c1cccs1`, the inhibition is reported as 89.6% (active).
For `CCOC(=O)C1CCN(C(=O)C2CCN(S(=O)(=O)N3CCCC3)CC2)CC1`, the inhibition was 10.9%.
`CCOC(=O)c1c(C)oc2ccc(OCC(=O)N(CC)CC)cc12` was tested, and the inhibition was 47.5%.
`CCOc1ccc(CNC(=O)C2CC(=O)N(C3CCCC3)C2)cc1OC` (configuration not stated) showed an inhibition of -8%.
In the case of `S=C(NCc1ccc(Cl)cc1)NC12CC3CC(CC(C3)C1)C2`, the inhibition is reported as 47.3%.
In the case of `O=C(c1cc(-c2ccccc2O)on1)N1CCCC1`, the inhibition is reported as 17.3%.
Work on `CSCCC(NS(=O)(=O)c1ccc2c(c1)oc(=O)n2C)C(=O)NC1CCCc2ccccc21` (configuration not stated) yielded an inhibition of 7.6%.
In the case of `CN(CCO)Cc1csc2ccc(Br)cc12`, the inhibition is reported as -8.9%.
With `CN(C)C(=O)c1cc(Br)ccc1Cl` the inhibition was 4%.
With `Cc1ccc2c(NC(=O)C3CC3)cccc2n1` the inhibition was 3.3%.
Compound `Cc1ccc(C2CC(c3cccc(C)c3)n3nc(N)nc3N2)cc1` (configuration not stated) has an inhibition of 45.1%.
Compound `CCCCN1C(=O)CC(N2CCOCC2)C1=O` (configuration not stated) has an inhibition of -0.3%.
In the case of `CC(CCO)Nc1nc2c([nH]1)c(=O)n(C)c(=O)n2C` (configuration not stated), the inhibition is reported as 0.9%.
For `OC(COCCC12CC3CC(CC(C3)C1)C2)CN1CCCCC1` (configuration not stated), the inhibition was 35.1%.
`CCCOc1ccc(-c2nc(N)n[nH]2)cc1` was tested, and the inhibition was 5.8%.
With `Cn1c(Cc2csc(N)n2)nnc1SC/C=C/c1ccccc1` the inhibition was 61.6% (active).
`Cc1ccc(-c2ccc(=O)n(CC(=O)NCCCN3CCCCC3)n2)cc1` was tested, and the inhibition was 6.9%.
Compound `O=C(NCc1ccccn1)c1ccc2nc(-c3ccco3)c(-c3ccco3)nc2c1` has an inhibition of 43.6%.
Work on `O=C(Nc1ccccc1N1CCCCC1)c1ccc2nccnc2c1` yielded an inhibition of 6.8%.
For `CC(C)CNS(=O)(=O)c1ccc(OCC(=O)Nc2ccc3c(c2)OCO3)c(Cl)c1`, the inhibition was -1%.
Work on `Cc1cc2cc(CN(Cc3cccs3)Cc3nnnn3CC3CCCO3)c(=O)[nH]c2cc1C` (configuration not stated) yielded an inhibition of 34.3%.
Compound `CCC(C)Sc1nc(C)nc2c1c(=O)n(C)c(=O)n2C` (configuration not stated) has an inhibition of 32.5%.
For `Cc1ccc(NC(=S)Nc2ncccc2C)c(C)c1`, the inhibition was 86.3% (active).
`COc1ccc(NC(=O)Nc2ccc3nc(C)c(C)nc3c2)cc1` was tested, and the inhibition was 3.2%.
`Nc1ccccc1SCc1cc([N+](=O)[O-])cc2c1OCOC2` gave an inhibition of 19.4%.
In the case of `CN(c1ccc(C(=O)NCc2ccccn2)cc1)S(C)(=O)=O`, the inhibition is reported as 14.5%.
`FC(F)Oc1ccccc1C1CC(c2ccc(Br)s2)Nc2ncnn21` (configuration not stated) was tested, and the inhibition was 98.5% (active).
In the case of `C=CCn1c(SCC(=O)Nc2nc3ccccc3s2)nnc1-c1ccccc1O`, the inhibition is reported as 54.6% (active).
For `CCCN1CCN(CCCNC(=O)CN2C(=O)COc3ccccc32)CC1`, the inhibition was -16.5%.
Compound `CC1(C)Oc2ccc3ccc(=O)oc3c2/C(=C/NCCO)C1=O` has an inhibition of -7.3%.
With `COC(=O)c1ccccc1Sc1c(/C=N/OCc2ccc(Cl)cc2)c(C(F)(F)F)nn1C` the inhibition was 72.6% (active).
In the case of `COc1ccc(OCCCC(=O)Nc2nnc(C3CCCO3)s2)cc1` (configuration not stated), the inhibition is reported as 34.1%.
In the case of `Cc1nc(SCC(=O)Nc2cc(C)on2)c2c(C)c(C)sc2n1`, the inhibition is reported as 9.2%.
`Cc1nn(-c2cc(Cl)ccc2N)c(=O)c2ccccc12` gave an inhibition of 8.7%.
With `CCOC(=O)/C(C#N)=C/c1ccc(OCC(=O)Nc2ccccc2)c(OC)c1` the inhibition was 4.1%.
For `Cc1ccc(NC(=O)Cn2nc(C)c3ccccc3c2=O)c(C)c1`, the inhibition was 56.1% (active).
`O=C(CC1(O)C(=O)N(CN2CCOCC2)c2ccccc21)c1ccccc1` (configuration not stated) was tested, and the inhibition was 12.7%.
In the case of `CCC(C)(C(=O)NC1CCCC1)N(C(=O)CNC(C)=O)c1ccc(C)cc1` (configuration not stated), the inhibition is reported as 21.1%.
In the case of `CCOc1cc(C2C(C(=O)OC)=CN(C3CCCC3)C=C2C(=O)OC)cc(Br)c1O`, the inhibition is reported as -1.9%.
`c1ccc(-n2ncc3c2ncn2c(C4CCCCC4)nnc32)cc1` showed an inhibition of -4.4%.
Work on `COc1ccc(CC(=O)Nc2nc3n(n2)C(c2ccccc2)CC(=O)N3)cc1OC` (configuration not stated) yielded an inhibition of -4.1%.
Compound `Cc1ccsc1/C=C1\SC(N2CCOCC2)=NC1=O` has an inhibition of 29%.
`COc1ccc(NC(=O)CSc2nnc(-c3cccs3)n2Cc2ccco2)cc1OC` was tested, and the inhibition was 35.6%.
With `CCN(CC)C(=O)CSc1nnc(C2CCCCC2)o1` the inhibition was 8.6%.
In the case of `Cc1ccc(-c2noc(CSc3nnc(-c4ccncc4)n3-c3ccc(F)cc3)n2)cc1`, the inhibition is reported as 58.3% (active).
`CC1CCC(N2CC(=O)N(Cc3ccc4c(c3)OCO4)C(c3ccc(F)cc3)C2=O)CC1` (configuration not stated) was tested, and the inhibition was 20.3%.
`N#C/C=C\Oc1ccc(Cl)cc1N` showed an inhibition of -2.6%.
With `Cc1ccc(NC(=O)c2nc[nH]c2C(=O)N2CCCCC2)c(C(=O)c2ccccc2)c1` the inhibition was 20.4%.
For `O=c1nc(N2CCOCC2)nc2n1CCO2`, the inhibition was 1.1%.
In the case of `CO/N=C/c1ccc(N2CCN(C(=O)c3cccc(Cl)c3)CC2)c([N+](=O)[O-])c1`, the inhibition is reported as 33.8%.
`NC(CSC12CC3CC(CC(C3)C1)C2)C(=O)O` (configuration not stated) was tested, and the inhibition was 12.9%.
`CCc1nc(N2CCN(c3nc(C)cc(C)n3)CC2)c2oc3ccccc3c2n1` gave an inhibition of 8.3%.
Work on `O=C(NC1CCc2ccccc21)C12CN(Cc3ccccc3)CC1C(c1cccc([N+](=O)[O-])c1)=NO2` (configuration not stated) yielded an inhibition of 14.2%.
`CCCC(=O)Nc1ccc2c(c1)nc1n2CCSC1` gave an inhibition of -2.8%.
`N#Cc1ccc(-c2ccc(Cl)cc2)nc1Oc1ccc(F)cc1` showed an inhibition of 41.8%.
For `COc1ccccc1-c1cc(C(=O)N2CCCCC2)no1`, the inhibition was 52.8% (active).
`C=CCOc1ccc(/C=N/n2cncn2)cc1OC` was tested, and the inhibition was 96.6% (active).
`COc1ccc(NC(=O)Cn2c(=O)n(Cc3ccco3)c(=O)c3ccccc32)cc1` showed an inhibition of 15.9%.
Compound `Cc1ccc(C(C)C)c(OCc2nnc(SCC(=O)Nc3nccs3)n2C)c1` has an inhibition of 17%.
Compound `COc1ccc(S(=O)(=O)N2CCOCC2)cc1C(=O)Nc1nc2ccccc2s1` has an inhibition of 0.4%.
Compound `N#Cc1c(N)n(CCOC(=O)c2ccc(Cl)cc2)c2nc3ccccc3nc12` has an inhibition of 29.4%.
With `Cc1cc(C)c(C#N)c(SCc2ccc3c(c2)OCO3)n1` the inhibition was 96.5% (active).
With `CCc1ccc2nc3sc(C(=O)Nc4nnc(CC)s4)c(N)c3cc2c1` the inhibition was 39.6%.
`O=c1c2ccccc2nnn1CSc1nnnn1-c1ccccc1` was tested, and the inhibition was 74.2% (active).
In the case of `O=C(CC12CC3CC(CC(C3)C1)C2)Nc1ccc2c(c1)COC2=O`, the inhibition is reported as 12.8%.
`COCCN1Cc2cccc(C(=O)Nc3ccccc3OC)c2C1=O` showed an inhibition of 34.9%.
For `O=C(Nc1ccc2c(c1)OCCO2)c1ccncc1`, the inhibition was 76.5% (active).
`CC12CN3CC(C)(CN(C1)C3c1ccc(Cl)cc1Cl)C2=O` (configuration not stated) was tested, and the inhibition was 20.4%.
With `Cc1ccc(-n2nc3c(c2NC(=O)CCC2CCCCC2)CS(=O)C3)cc1` (configuration not stated) the inhibition was 80.4% (active).
`CN1CCN(S(=O)(=O)c2ccc(NC(=O)c3ccco3)cc2)CC1` showed an inhibition of -15.6%.
In the case of `CC(C)(C)c1ccc(C(=O)NNC(=O)Cc2ccccc2)cc1`, the inhibition is reported as 23.9%.
`COc1ccccc1Nc1nc(N)nc(CN(C)C2CCCCC2)n1` was tested, and the inhibition was -23.9%.
For `CCOC(=O)c1c(-c2ccccc2)csc1NC(=S)NC(=O)c1ccccc1`, the inhibition was -8.6%.
In the case of `CCOc1cc(S(=O)(=O)NCc2ccc3c(c2)OCO3)ccc1F`, the inhibition is reported as 91.8% (active).
Work on `COc1ccc(NC(=O)CCNC(=O)Cn2ccc3ccccc3c2=O)c(OC)c1` yielded an inhibition of -2.7%.
In the case of `CC(=O)OC(C(=O)NC1CCCCC1)c1ccccc1` (configuration not stated), the inhibition is reported as 20.2%.
Work on `CCCc1cc(=O)[nH]c(SCC(=O)c2cc(C)n(CCC)c2C)n1` yielded an inhibition of 29.3%.
With `O=C(Nc1ccc(NC(=O)c2cccs2)cn1)c1ccco1` the inhibition was 17.3%.
`C=CCn1c(SCC(=O)c2c(N)n(C)c(=O)n(C)c2=O)nc2sc(CC)cc2c1=O` showed an inhibition of 1.3%.
Work on `COc1ccc(C(=O)Nc2cc(C)ccc2NC(=O)COc2ccccc2)cc1` yielded an inhibition of 17%.
Compound `Cc1cccc(N2CCN(C(=O)C3CCN(S(=O)(=O)c4cnc[nH]4)CC3)CC2)c1C` has an inhibition of 7.9%.
In the case of `NC(=O)c1ccsc1NC(=O)c1ccco1`, the inhibition is reported as 38.9%.
Compound `CCCc1[nH]nc2c1C(c1c(C)nn(-c3ccccc3)c1Cl)C(C#N)=C(N)O2` (configuration not stated) has an inhibition of 49.2%.
